# RORg inh: ROR gamma (mouse) transcription inhibition; P51450; Drosophila S2 Gal4-RORgamma UAS-luciferase reporter, 20 h; Potency, µM (series often up to 53.6 µM), inactives show at the highest dose activity change, negative = inhibition, usual class: inhibitors; 310,000 tested, 5.4% active; also: % is scaled to controls: 0 for no effect and ±100 for the full control effect; nearly all actives have a fitted effect of over 60% in size
# Target sequence (P51450 whole entry, looked up, the tested form may be a part): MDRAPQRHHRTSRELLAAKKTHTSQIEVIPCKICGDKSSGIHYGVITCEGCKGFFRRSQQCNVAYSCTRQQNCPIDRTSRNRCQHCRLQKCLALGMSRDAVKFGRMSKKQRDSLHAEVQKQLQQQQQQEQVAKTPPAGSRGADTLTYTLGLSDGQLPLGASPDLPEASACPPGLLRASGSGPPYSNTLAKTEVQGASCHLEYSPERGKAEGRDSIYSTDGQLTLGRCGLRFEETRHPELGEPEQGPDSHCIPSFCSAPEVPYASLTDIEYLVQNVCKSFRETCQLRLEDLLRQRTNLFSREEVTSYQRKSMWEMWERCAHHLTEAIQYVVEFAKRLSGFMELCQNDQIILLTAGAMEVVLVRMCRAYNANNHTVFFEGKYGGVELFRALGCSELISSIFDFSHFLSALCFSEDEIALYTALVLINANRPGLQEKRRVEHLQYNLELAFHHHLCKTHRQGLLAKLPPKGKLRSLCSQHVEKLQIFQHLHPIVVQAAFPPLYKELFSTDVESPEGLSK
#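 Drosophila S2 cells stably expressing Gal4-DBD/mouse RORγ fusion under metallothionein promoter plus UAS-luciferase; compound 1 h, then 700 uM CuSO4 induction for 20 h at ambient temperature; inhibition read as reduced luminescence.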
# MCF10A rereplic: inducers of DNA re-replication in MCF 10A breast cells | 350,000 tested, 2.9% active | Potency, µM (doses to about 46.1 µM), without a hit: top-dose activity, positive = re-replication, most hits filed as activators | MCF 10A DNA re-replication, Hoechst nuclear intensity, 48 h; also: % of control where 0% means no effect; nearly all actives have a fitted effect of over 50% in size
# ELG1 DNA repair: ELG1-dependent DNA repair inhibition; HEK293T ELG1-luciferase reporter, luminescence, 16 h; DNA damage induced by 5-fluorouridine; Potency, µM (highest dose often 46.1 µM), without a hit: at the highest dose activity change, negative = inhibition, usual class: inhibitors; 330,000 tested, 2.3% active; also: % is scaled to controls: 0 for no effect and ±100 for the full control effect; nearly all actives have a fitted effect of over 55% in size
#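 Quantitative HTS, concentration-response format. 2,000 cells/well co-treated with 5-fluorouridine and compound, 16 hr in 5% CO2 at 37 °C; ONE-Glo luminescence read after 30 min.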
# VP16 counter: inhibits Gal4-VP16 luciferase reporter, ROR gamma counter-screen | 310,000 tested, 3.5% active | Drosophila S2 Gal4-VP16 UAS-luciferase, luminescence, 20 h | Potency, µM (top dose mostly 53.6 µM), for the others: at the highest dose activity, negative = inhibition, hits mostly inhibitors | AID 2546;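 also: Gal4-VP16 expression switched on by copper sulfate through the metallothionein promoter; % is scaled to controls: 0 for no effect and ±100 for the full control effect; nearly all actives have a fitted effect of over 50% in size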
# SW480 rereplic: DNA re-replication induction in SW480 cells; 340,000 tested, 1.8% active; SW480 DNA re-replication, Hoechst DNA content imaging, 48 h; Potency, µM (doses to about 46.1 µM), for inactives: top-dose re-replication activation, usual class: activators; also: % of control where 0% means no effect; nearly all actives have a fitted effect of over 55% in size
#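 Cells (250 per well) received 23 nL compound or DMSO by pin tool and were kept 48 hr at 37 C, 5% CO2. Nuclei were then stained with Hoechst for 40 min and scanned for DNA content.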
# * marks the source's active call; other numbers are inactive results; ? = inconclusive; · = no result shown; [ ] = another dose, or the depositor's remark. This is a sample that favours compounds with a hit; in the whole collection about 10% have one here. Calls follow the shape of the dose curve; as a rule, active = well fitted curve in the direction sought with a large enough effect; inconclusive = small, poorly fitted or top-dose-only effect, or another doubt; inactive = no such curve, though single readings can be large; an effect the other way counts as inactive or inconclusive. Potency is read from the fitted curve at half-maximal effect.
SMILES,RORg inh,MCF10A rereplic,ELG1 DNA repair,VP16 counter,SW480 rereplic
COc1ccc(NC(=O)CCCNC(=O)Cn2cnc3sc4c(c3c2=O)CCCC4)c(OC)c1,-0.9%,1.4%,0.9%,3.5%,-1.5%
Cc1ccc(NC(=O)C2CCN(S(=O)(=O)c3c(C)noc3/C=C/c3ccco3)CC2)nc1,5.6%,?,14.6µM*,-2.0%,6.5%
O=C1c2cnc3nc(SCc4ccccc4)nn3c2CC2c3ccccc3CCN12 (centres undefined),-5.4%,2.31µM*,-7.2%,1.4%,4.11µM*
Cc1ccc(/C=N/N(C)C2=NS(=O)(=O)c3ccccc32)o1,44.4%,·,-25.0%,-4.2%,·
N=c1c(C(=O)NCc2ccc(F)cc2)cc2c(=O)n3ccccc3nc2n1CC1CCCO1 (centres undefined),-1.0%,?,-0.7%,-1.6%,2.91µM*
c1cnc2ncc3sccc3c2c1,49.2%,-6.6%,7.7%,-5.2%,16.4µM*
COCc1[nH]nc2c1C(c1c(F)cccc1Cl)C(C#N)=C(N)O2 (centres undefined),?,3.1%,-1.7%,17.8µM*,-0.6%
COc1cc(NC(=S)NCCc2c[nH]c3ccccc23)c(OC)cc1Cl,7.08µM*,10.6%,?,3.55µM*,20.7%
O=S(=O)(Nc1nc2ccccc2nc1Cl)c1ccc2ccccc2c1,?,23.1µM*,-19.3%,-20.3%,2.5%
CN(C)S(=O)(=O)n1cc(/C=C(\NC(=O)c2ccccc2Cl)C(=O)NCCCn2ccnc2)c2ccccc21,-0.1%,?,20.6µM*,-7.0%,-44.0%
C=C(C)C1CC=C(C)/C(=N\NC(=S)Nc2ccc(C)cc2)C1 (centres undefined),1.12µM*,?,5.6%,4.47µM*,?
O=C1CSC(=S)N1c1cccc(O)c1,12.6µM*,?,7.7%,-5.8%,3.6%
COCCCNc1nc2c(-c3cccc(C)c3)nnn2c2ccccc12,-10.7%,13µM*,-13.0%,-20.8%,7.9%
COc1ccc(NC(=O)C2CCN(S(C)(=O)=O)CC2)cc1,-15.6%,?,-0.3%,-1.8%,-0.4%
O=C1c2oc3ccc(Cl)cc3c(=O)c2C(c2ccccn2)N1CCCN1CCOCC1 (centres undefined),22.4µM*,0.2%,?,?,-9.6%
Cc1cccc(/C(N)=N/OC(=O)c2ccc(Br)o2)c1,12.6µM*,3.0%,?,?,-0.1%
C[C@@H](NC(=O)c1[nH]cnc1C(=O)Nc1ccc(Cl)cc1)c1ccccc1,·,25.4%,?,·,-1.6%
Cc1ccc(NC(=O)C(=Cc2ccc(C(=O)O)cc2)C(=O)Nc2ccc(C)cc2C)c(C)c1,15.8µM*,2.59µM*,16.4µM*,?,18.4µM*
Cc1ccc(-c2nc(Nc3ccc(O)cc3)c3ccccc3n2)cc1,-13.2%,?,?,0.8%,?
COc1ccc(-c2csc(-n3ncc(-c4ccccn4)c3N)n2)cc1,-20.0%,15.4%,17.4%,12.7%,-7.4%
Oc1ccc(Br)cc1/C=N/Nc1ncc(-c2ccccc2)cn1,11.2µM*,?,-18.7%,-13.8%,?
CCOc1cc(/C=N/NC(=O)c2cccnc2)ccc1OCc1ccc(C(=O)OC)o1,10.6%,6.2%,-4.7%,-0.9%,-7.2%
COc1cc(C(=O)c2ccc3c(c2)OCO3)cc(OC)c1OC,·,?,·,·,2.06µM*
CC1=C(C(=O)OCCBr)C(c2cccc3ccccc23)NC(=O)N1 (centres undefined),-14.4%,-19.2%,22.0%,0.1%,-41.1%
CCC(C)(C)n1nnnc1CN1CCN(c2ccc(OC)cc2)CC1,-3.6%,2.0%,5.8%,2.6%,0.1%
SMILES,RORg inh,MCF10A rereplic,ELG1 DNA repair,VP16 counter,SW480 rereplic
COc1ccc(CCN2CC(C(=O)N3CCC(O)(c4ccccc4)CC3)CCC2=O)cc1 (centres undefined),-3.1%,-0.8%,-7.6%,-0.3%,-5.7%
CC(=O)N1c2ccc(S(=O)(=O)N3CCC(C(=O)NC(C)c4ccccc4)CC3)cc2CC1C (centres undefined),?,16.5%,11.3%,6.0%,5.7%
Cc1csc(SCC(=O)Nc2cc([N+](=O)[O-])ccc2F)n1,·,?,-0.3%,·,?
COc1ccccc1C(=O)NC(=S)Nc1ccccc1N1CCCC1,10µM*,·,?,?,·
O=C(NNC(=O)c1sccc1-n1cccc1)Nc1ccc(F)cc1,19.5%,-0.6%,2.1%,2.7%,-5.8%
Cc1ccc(C(=O)O/N=C(\N)c2ccccn2)cc1,8.91µM*,1.1%,?,12.6µM*,-2.1%
CC(C)(C)c1ccc(C(=O)Nc2sc3c(c2C(=O)O)CCC3)cc1,-3.8%,20.6µM*,3.66µM*,?,-3.8%
O=C(N/N=C/c1ccc(Br)o1)/C(=C/c1ccc([N+](=O)[O-])cc1)NC(=O)c1ccccc1,10µM*,?,-3.9%,?,?
CC(=O)Nc1sc(/C(C#N)=C/c2ccc(Cl)c(Cl)c2)nc1-c1ccc(C)cc1,-1.6%,1.84µM*,2.8%,-10.1%,?
COc1ccccc1C(=O)Nc1ccnn1C1CCN(Cc2cc(C)c(C)cc2C)CC1,7.6%,?,23.1µM*,-12.5%,?
CCOC(=O)N1CCN(Cc2nc3cc(NC(=O)c4ccco4)ccc3n2CC)CC1,?,14.0%,-4.5%,-4.4%,0.8%
CCOC(=O)c1cc2c(nc1N)CCCC2,-15.4%,-0.7%,0.0%,-15.6%,-25.7%
CCC(C(=O)NC1CCCC1)N(Cc1cccs1)C(=O)Cn1nnc(-c2ccc(OC)c(OC)c2)n1 (centres undefined),-16.1%,-3.1%,18.4µM*,-7.8%,-0.3%
Cc1ccn2cc(-c3cnoc3C)nc2c1,0.5%,0.0%,?,2.4%,-5.5%[9.22 µM]
O=C(Nc1cccc(C(=O)O)c1)/C(=C\c1ccc2c(c1)OCO2)NC(=O)c1ccco1,9.5%,0.581µM*,18.2%,-2.0%,-18.4%
COc1ccccc1COc1ccc2c(C)c(CCC(=O)O)c(=O)oc2c1C,7.94µM*,-13.8%,14.6%,?,-8.4%
Cc1cc(NC(=O)CCCN2C(=O)/C(=C/c3cccs3)SC2=S)no1,-26.9%[10 µM],5.1%,?,?,·
CCC(=O)N1N=C(c2ccccc2)CC1c1ccccc1 (centres undefined),-24.6%,2.3%,10.3%,-2.3%,-55.3%
CCC(C)C(NC(=O)c1ccccc1NC(=O)c1ccc(OC)cc1)C(=O)NCCCn1ccnc1 (centres undefined),22.6%,16.3%,5.1%,-8.5%,-3.2%
CC(=O)C(=Cc1ccc(C(=O)O)cc1)C(C)=O,5.8%,-1.4%,6.2%,-13.8%,2.0%
CC1=C(C(=O)N(C)C)C(c2cccc(Cl)c2)NC(=O)N1 (centres undefined),11.2µM*,?,3.9%,-2.0%,-10.0%
COc1ccc(CNc2ccc(C(=O)O)cc2)cc1,1.26µM*,?,?,0.631µM*,?
O=C(N/C(=C\c1cccc([N+](=O)[O-])c1)C(=O)N(CCO)CCO)c1ccco1,22.5%,1.6%,4.7%,6.9%,2.5%
COc1cc(/C=C/C(=O)Nc2cccc(S(=O)(=O)N3CCOCC3)c2)ccc1OCC#N,·,-2.2%,?,·,4.3%

# Bioassay records from PubChem BioAssay.
